This is a sample that favours compounds with a hit; in the whole collection about 2.3% have one here.
CHRM1 agonist: human M1 muscarinic receptor agonists, primary screen, Fluo-8 calcium fluorescence, CHO-K1 cells, HTS; Muscarinic acetylcholine receptor M1 (Homo sapiens), P11229; CHO-K1 hM1, agonist mode; 0% DMSO, 100% acetylcholine EC100; activation, % at 3 µM; actives 0.33% (n = 360,000); AID 588814, 2011;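 active means activation above the run's mean compound activation plus 3 SD, cut at about 16% in these data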;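 further: peak over basal fluorescence ratio within a 140 s kinetic read after compound addition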
Target sequence (P11229 whole entry, looked up): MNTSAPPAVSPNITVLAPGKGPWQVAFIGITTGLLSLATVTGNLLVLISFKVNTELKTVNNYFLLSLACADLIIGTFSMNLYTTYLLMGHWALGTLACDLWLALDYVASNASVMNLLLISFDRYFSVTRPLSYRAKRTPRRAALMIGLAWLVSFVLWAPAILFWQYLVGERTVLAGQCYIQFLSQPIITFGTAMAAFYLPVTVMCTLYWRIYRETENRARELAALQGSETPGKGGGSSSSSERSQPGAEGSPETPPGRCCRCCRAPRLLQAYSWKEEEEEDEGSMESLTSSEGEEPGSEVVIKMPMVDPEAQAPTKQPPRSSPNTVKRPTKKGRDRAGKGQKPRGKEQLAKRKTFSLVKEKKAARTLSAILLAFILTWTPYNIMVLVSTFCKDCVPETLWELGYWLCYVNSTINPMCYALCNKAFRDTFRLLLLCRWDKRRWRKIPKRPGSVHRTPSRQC
CHO-K1 Ca PAM: nonselective calcium activators in parental CHO-K1 cells, primary screen, counter-screen for M1 PAM project, cell-based, Fluo-8 calcium fluorescence, full deck, 1536-well. AID 602247, 2012. activation, % at 3 µM. actives 0.02% (n = 360,000). ATP EC20; 0% at ATP EC20, 100% at ATP max;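 active means activation above the run cutoff, the mean activation of all test compounds plus 3 SD, cut at about 40% in these data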;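 further: peak over basal fluorescence ratio in a 140 s read after ATP addition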
CHRM1 PAM: human M1 muscarinic receptor positive allosteric modulators, primary screen, CHO-K1 cells, Fluo-8 calcium fluorescence, 1536-well. CHO-K1 hM1, ACh EC20; 0% = ACh EC20, 100% = maximal ACh. activation, % at 3 µM. actives 0.088% (n = 360,000). Muscarinic acetylcholine receptor M1 (Homo sapiens), P11229. AID 588819, 2011; in the data active means activation above about 19%, passing the limit was not always enough
M1 antag: human M1 muscarinic receptor antagonists, primary screen, CHO-K1 cells, Fluo-8 calcium fluorescence, 1536-well; inhibition, % at 3 µM; CHO-K1 hM1, ACh EC80 antagonist; AID 588852, 2011; actives 1.3% (n = 360,000);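 active means percent inhibition above its own plate's cutoff, namely the mean of that plate's compound wells plus 3 SD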;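 further: peak over basal fluorescence ratio during 140 s after agonist addition; 0% = ACh EC80 plus DMSO and 100% = DMSO alone without agonist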
M1 ag parental: counter-screen for M1 agonists: effect in parental CHO-K1 cells | Fluo-8 calcium fluorescence; scaled to maximal ATP response, vehicle zero | activation, % at 3 µM | actives 0.48% (n = 360,000) | AID 602248, 2012; in the data active means activation above about 15%;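 further: untransfected CHO-K1 host cells lacking M1 receptor as counterscreen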
CHO-K1 Ca antag: nonselective inhibitor or artifact in parental CHO-K1 cells; ATP-induced calcium, Fluo-8 fluorescence; inhibition, % at 3 µM; actives 0.6% (n = 360,000);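 active means inhibition above a per-plate cutoff, the plate's mean sample inhibition plus 3 SD, cut at about 24% in these data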;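 further: 0% = DMSO plus EC80 ATP and 100% = DMSO alone without ATP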
* = called active by the depositor; nt = no result shown.

SMILES	CHRM1 agonist	CHO-K1 Ca PAM	CHRM1 PAM	M1 antag	M1 ag parental	CHO-K1 Ca antag
CC12CCC3(CO)COC(c4ccccc4O1)C2C3 (stereo not given)	-2.3	9.8	7.3	-8.7	0.7	-23.2
S=C1N(c2ccccc2)C(c2ccc(Cl)cc2)N2CCCN12 (stereo not given)	-6.9	7.2	-21.1	95.8*	-0.3	-3.0
CC(=O)Nc1ccc(NC(=O)CSc2ccc([N+](=O)[O-])cn2)cc1	-1.3	2.2	6.9	-12.8	0.1	0.8
O=C(Nc1ccccc1)Nc1ccc(S(=O)(=O)N2CCCCC2)cc1	6.5	4.2	-10.2	17.2	10.6	23.9*
CC[C@H](C)C(C(=O)N1CCN(C(=O)OC(C)(C)C)CC1)n1cc(C(CC(C)C)NC(=O)OC(C)(C)C)nn1 (stereo not given in full)	-2.1	4.0	6.9	0.0	0.7	1.0
Cc1cc(F)ccc1S(=O)(=O)N1CCCOC1CNC(=O)C(=O)NC1CCCCC1 (stereo not given)	-1.3	16.5	5.1	-4.9	1.9	-13.1
CCN(CC(=O)Nc1ccccc1C(F)(F)F)CC(=O)c1[nH]c(C)c(C(C)=O)c1C	2.2	-12.9	1.7	3.2	3.8	29.2*
CC(=O)Nc1ccc(S(=O)(=O)N2CCN(c3cc(C)ccc3C)CC2)cc1	0.4	9.8	-0.1	-10.2	3.4	-6.8
CC1(C)CC(=O)C(C=Nc2ccccc2C(=O)O)=C(O)C1	-6.1	12.5	9.4	-4.5	-0.3	0.3
COc1cc(C(=O)N2CCN(C(=O)c3cc(-c4ccccc4)n[nH]3)CC2)cc(OC)c1OC	-3.0	5.1	-2.7	-0.3	1.4	1.6
O=C(Nc1nc2c(s1)CN(Cc1ccccc1)CC2)C1CCC1	-7.6	5.9	-10.2	45.6*	-0.1	-12.1
Cc1ccc(S(=O)(=O)N2CCCCC2)cc1NC(=O)c1ccc(Cl)nc1	-2.8	6.6	-4.5	3.2	6.4	-14.0
Cc1nc(N(C)Cc2ccccc2)c2nnn(Cc3ccccc3)c2n1	-2.2	8.7	5.0	-2.4	0.7	-13.7
CCOc1ccc(C(=O)Nc2ccccc2N2CCN(C(=O)c3ccccc3)CC2)cc1[N+](=O)[O-]	-3.2	0.1	6.7	-8.2	0.7	-3.2
CN1CCN(c2ccc(CNC(=O)c3ccco3)cc2)CC1	-5.2	6.4	3.8	-5.3	18.0*	5.9
CCNC(=O)c1cc2c(c(-c3cccc(-c4cccc(C(=O)N(C)C)c4)c3)n1)[C@H](CCO)N(S(=O)C(C)(C)C)C2 (stereo not given in full)	-10.1	13.0	4.6	-5.1	1.1	2.9
c1csc(CNc2nc(NCC3CCCCC3)c3sccc3n2)c1	6.8	13.7	-13.6	24.5	13.9	22.9
S=C(Nc1ccc(Cl)cc1)N(CCCN1CCOCC1)Cc1cccs1	-8.7	6.6	-25.1	45.5*	1.7	-20.7
Cc1cc(C(=O)Nc2ccc3ccccc3c2)c(C)o1	-3.7	-24.0	0.2	9.6	-0.5	10.0
CN(C)c1nc(N(C)C)nc(N2CCCCC2)n1	-5.0	-3.9	-1.1	21.5*	-0.4	11.6
O=C1CCCc2oc3c(c21)CCCC3	-9.6	9.8	11.2	-7.9	-0.2	-9.4
CC(CN1CCCCC1)OC(=O)C1c2ccccc2Oc2ccccc21 (stereo not given)	-3.5	4.7	-20.8	86.8*	0.4	-3.7
CC(=O)c1ccc(N2CCN(C(=S)Nc3ccc(Oc4ccccc4)cc3)CC2)cc1	-2.4	-13.7	-6.7	35.0*	11.6	21.2
Cc1ccc(OCC2Cn3c(nc4c3c(=O)[nH]c(=O)n4C)O2)cc1C (stereo not given)	-2.8	-6.2	-4.4	4.7	1.7	14.3
CCCNC(=S)NC1CCCC1	-3.7	-4.2	-9.9	38.1*	-0.1	4.5
SMILES	CHRM1 agonist	CHO-K1 Ca PAM	CHRM1 PAM	M1 antag	M1 ag parental	CHO-K1 Ca antag
CC(=O)Nc1ccc(Nc2ncnc3c2cnn3-c2ccc(C)cc2C)cc1	-3.0	-6.2	11.1	-6.7	-0.1	25.8*
CCOC(=O)C1(C)NC(c2ccccc2F)C2C(=O)N(CC)C(=O)C21 (stereo not given)	-1.8	-7.6	4.0	-2.3	-0.1	-11.8
CCOC(=O)CN(C(=O)CNC(=O)c1ccco1)C(C(=O)NC1CCCCC1)c1cccs1 (stereo not given)	-0.9	16.2	2.4	-0.6	2.5	-13.5
CC(=O)Nc1cccc(-c2ccnc3c2CC(C(=O)Nc2ccc(Cl)cc2)O3)c1 (stereo not given)	1.8	2.2	2.6	-7.3	3.7	-4.8
CSc1cccc(NC(=S)N(CCCN2CCCC2)Cc2cccn2Cc2ccc(Cl)cc2)c1	-3.3	8.3	-6.6	7.5	2.1	1.5
COc1ccccc1CN1CCC(CNS(=O)(=O)c2cc(-c3onc(C)c3C)ccc2OC)CC1	-13.1	-6.9	-42.2	102.4*	0.8	10.9
C=CCN(c1ccccc1OC)S(=O)(=O)c1cccc(C(=O)NCC(c2ccc(OC)cc2)N2CCCC2)c1 (stereo not given)	-8.5	-2.5	-23.8	34.2*	0.7	-12.5
c1ccc(Cn2c(NCc3ccco3)nc3ccccc32)cc1	-6.0	-3.2	-11.9	16.5	0.9	25.1*
O=C(Nc1ccncc1)Nc1cccc(C(F)(F)F)c1	8.1	-19.8	-3.4	7.3	14.4	23.4
COC(=O)C1CCN(C(=O)C(C)Oc2ccc(Cl)cc2Cl)CC1 (stereo not given)	-1.3	5.5	7.4	-5.9	0.9	-3.2
Cc1nn2c(-c3ccc(Cl)cc3Cl)nnc2s1	0.0	14.1	5.0	-28.9	0.0	-1.6
CCC1(c2ccc(F)cc2)NC(=O)N(CC(=O)N2c3ccccc3NC(=O)CC2C)C1=O (stereo not given)	-1.1	-13.4	9.9	-6.2	-0.5	9.5
CSc1ccccc1CNc1nc(NCC2CC2)nc2ccsc12	1.9	-10.2	-21.3	39.4*	8.5	17.0
Cc1cc(C)nc(-n2nc(C)cc2NC(=O)CN2CCCC2)n1	-5.3	17.8	3.0	-3.9	0.6	-5.2
C[N+]1(CC(=O)Nc2ccccc2Cl)CCN(C(=O)c2cccs2)CC1	-4.8	15.7	-12.2	33.3*	0.3	-19.1
COc1cc(NC(=O)c2cc3ccccc3cc2O)c(OC)cc1Cl	-2.2	2.0	-12.4	22.8	13.5	15.7
CCOC(=O)C(=CNc1ccc(Oc2cncc(Cl)c2)nc1)C(=O)OCC	2.4	-25.4	18.4	-6.7	-0.9	13.8
O=C(c1ccc2c(c1)OCO2)C1CCCN(Cc2ccccc2OC(F)F)C1 (stereo not given)	-6.6	21.0	-22.9	74.8*	-0.2	-2.3
COc1ccc(OCCNC(=O)c2cccc(Oc3ccc(C(F)(F)F)cc3[N+](=O)[O-])c2)cc1	-5.7	-15.2	-10.0	6.0	-0.2	25.3*
O=C(COc1ccc(Br)cc1)N(Cc1ccco1)C1CCS(=O)(=O)C1 (stereo not given)	-1.6	13.5	4.0	-6.6	1.5	-16.4

Compound activity deposited in PubChem by The Scripps Research Institute Molecular Screening Center.
